# Screening results: PubChem BioAssay, University of Kansas High Throughput Screening Laboratory
# Compounds with a hit are over-represented: about 3.6% of the library has one in this group of screens.
# mHTT-CaM PPI inh: disrupts binding of mutant huntingtin to calmodulin; P42858; AlphaScreen His-mHTT/GST-CaM binding, luminescence; inhibition, % at 15 µM; hit rate 3.6% among 190,000; AID 1671202;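 further: 0% = both proteins with DMSO and 100% = one protein alone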
# Pf apPOL inh: Pf-apPOL DNA polymerase inhibition | Recombinant Pf-apPOL, molecular beacon fluorescence, 1.5 h | inhibition, % at 10 µM | hit rate 0.25% among 210,000 | AID 1794808
# Numbers without * were called inactive; . = no result given; ! = a repeat was not active. No stated cut-off is given here; in the data, active means inhibition above about 50%; inactive means the rest.
SMILES,mHTT-CaM PPI inh,Pf apPOL inh
CCC1CCCCN1C(=O)c1c(C)oc2ccn(Cc3ccccc3F)c(=O)c12 (stereo not drawn),68*,2
CCOc1cc(/C=C2/SC(=O)N(C)C2=O)cc(Cl)c1OCC,-3,-8
CCN(CC)c1ccc(CNc2ccc3c(c2)ncn3CC)cc1,94*,-2
Cc1cc(C)c(S(=O)(=O)NCCn2c(C)cc3ccccc32)c(C)c1,62*,6
COc1ccccc1NC(=O)N1CCC2(CC1)Nc1cc(F)ccc1-n1cccc12,57*,-9
CC(C)(C)n1nc2c(c1NC(=O)c1cccc(Br)c1)CSC2,53*,3
COc1cccc(C=C2Oc3c(ccc4c3CN(Cc3ccco3)CO4)C2=O)c1,20,-32
Cc1ccc(C)c(NC(=O)Cn2cnc3c(-c4ccccc4)csc3c2=O)c1,-16,0
CCc1c(C)c(C#N)c2nc3ccccc3n2c1NCCC(C)C,-14,-2
Cc1ccc(C)c(-c2csc(Nc3ncccn3)n2)c1,2,-7
O=C(Nc1ncn[nH]1)c1ccccc1O,99*!,-11
CCCc1cc(C2CCCN2C(=O)Cc2ccc(F)cc2)no1 (stereo not drawn),-5,6
COc1ccc(/C=C2/C(=N)N3C(c4ccccc4)=CSC3=NC2=O)cc1Br,10,5
O=C(Nc1cccc(N=Cc2cc(Br)ccc2O)c1)c1ccco1,26,-8
CC(=O)N(C)c1ccc(NC(=O)c2ccc(Cn3cc(Br)cn3)cc2)cc1,8,-1
O=C(Nc1cc(-c2ccccn2)no1)c1ccccc1Br,2,0
O=C(NCCc1ccc(F)cc1)C1CC(=O)N(CCc2c[nH]c3ccc(Cl)cc23)C1 (stereo not drawn),8,-2
Cc1ccc(Cn2c(=O)cc(C(=O)N3CCC4(CC3)OCCO4)c3ccccc32)cc1,59*,1
N#CC1=C(N)Oc2n[nH]c(-c3ccc4c(c3)OCO4)c2C1c1ccc(Cl)cc1 (stereo not drawn),81*,-4
Cn1c(-c2nonc2NC(=O)c2ccc(F)cc2)nc2ccccc21,-3,16
COc1nc(-n2nc(C)cc2C)nc(-n2nc(C)cc2C)n1,-8,64*
CS(=O)(=O)c1ccc(Sc2cccc3cccnc23)c([N+](=O)[O-])c1,4,1
O=C(C1CCCC1)N1CCCC2(CC(c3ccc(Cl)cc3)=CO2)C1 (stereo not drawn),-3,-3
COc1ccc(CN2CCN(c3ccc(Cl)cc3)CC2)c(OC)c1OC,4,-8
COc1ccc(CN[C@H]2CCC23CCC(c2ccccc2)CC3)cc1OC (stereo partly drawn),3,4
SMILES,mHTT-CaM PPI inh,Pf apPOL inh
C=CCN(CC=C)C(=O)c1ccccc1Oc1ccccc1,-5,-8
c1ccc2c(c1)CC1OC(CC3=NC4c5ccccc5CC4O3)=NC21 (stereo not drawn),.,-35
COc1ccc(CCCC(=O)O)cc1C,2,63*
COc1ccc(CNC(=O)NCC(O)C2CCCCC2)cc1OC (stereo not drawn),-3,1
Cc1ccccc1Cn1cc(SCC(=O)N2CCOCC2)c2ccccc21,30,1
COc1ccccc1N1C(=O)c2ccc(C(=O)Nc3ccccn3)cc2C1=O,4,-1
CCOc1ccc(CN2CCC(C(=O)N3CCN(c4ccccc4OCC)CC3)CC2)cc1,2,-6
CCSc1nnc(NC(=O)CSc2nnc(-c3ccco3)c(-c3ccco3)n2)s1,81*,3
Cc1ccnc(NC(=O)Nc2ccc(F)cc2)c1,-1,-8
O=[N+]([O-])c1ccc(/C=C/C=Nc2ccccc2O)cc1,83*,-2
O=C(N=c1sccn1Cc1ccc(C(=O)N2CCCC2)cc1)c1ccccc1F,7,58*
CC(C)S(=O)(=O)c1ccc(CC(=O)N2CCC(Cn3cccn3)CC2)cc1,-11,-2
O=C1c2ccccc2-c2onc3c(N4CCOCC4)cc(N4CCOCC4)c1c23,39,-3
CN(C)c1cccc(C(=O)Nc2ccc3c(N4CCCC4)ncnc3c2)c1,58*,3
CCC(=O)NCc1nc2c(n1C)CN(S(=O)(=O)c1ccc(Br)cc1)CC2,15,-6
O=C(NC1CC1)c1ccc(OCC2CCCN2C(=O)c2cccs2)cc1 (stereo not drawn),6,-2
Cc1cccc(NCc2ccc([N+](=O)[O-])cc2)c1,39,-1
O=C1NC(=O)/C(=C/c2ccc(Cl)c([N+](=O)[O-])c2)S1,4,0
Cc1cccc(NC(=O)CSc2cn(CCNC(=O)c3ccc(F)cc3)c3ccccc23)c1,40,-6
CSc1nnc2c(n1)OC(c1ccc(Br)o1)N(C(C)=O)c1ccccc1-2 (stereo not drawn),8,5
CC1CCN(Cc2cc(Cn3ccnc3)c3cccnc3c2O)CC1,100*,5
O=[N+]([O-])c1cccc2ccc(Nc3ccccn3)nc12,14,3
COc1ccc(Cl)cc1C(=O)N1CCc2c(nc3cc(-c4ccccc4)[nH]n3c2=O)C1,41,-6
CC(=O)Nc1ccc2cccc(O)c2n1,100*,-4
COC(=O)c1ccc(C(=O)NCC2CCN(C(=O)Nc3ccc(F)cc3)CC2)cc1,-12,-2
